Active and inactive are the calls of the source. The calls were made as follows: active = hit-call score of the fitted dose curve at least 0.9, where 1 is the maximum; inactive = score below 0.9.
How the values were obtained:
[1] = ATG_E_Box_CIS: Attagene CIS-FACTORIAL HepG2 Assay for human Enhancer Box (E-box) (AID 2282936); conditions: HepG2 E-box cis-reporter transcription, actives raise or lower the signal
In short: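 First, HepG2 cells receive multiple cis-regulated reporter constructs by transient transfection. Next, chemicals are applied for 24 h. Finally, reporter mRNA is quantified via RT-PCR and capillary electrophoresis, with DMSO as baseline.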

[2] = ATG_M_61_CIS: Attagene CIS-FACTORIAL HepG2 Assay for M61 Transcription Factor (Internal Marker) (AID 2282937); conditions: HepG2 Attagene CIS-FACTORIAL M61 internal marker reporter; actives raise or lower the signal
In short: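 Background-control endpoint: HepG2 cells with cis-regulated reporter constructs, 24 h exposure, reporter mRNA detected via fluorescent primer extension and capillary electrophoresis; values from bidirectional fitting with DMSO baseline.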

[3] = ATG_EGR_CIS: Attagene CIS-FACTORIAL HepG2 Assay for human Early Growth Response 1 (EGR1) (AID 2282938); conditions: HepG2 Attagene CIS-FACTORIAL EGR reporter mRNA; actives raise or lower the signal
In short: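 Endpoint derived by bidirectional fitting versus DMSO vehicle. Method: cis-promoter reporter units transfected into HepG2, 24 h dosing, RNA isolation, RT-PCR with 6-FAM primer extension and HpaI digestion, then capillary electrophoresis fluorescence detection.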

[4] = ATG_M_19_CIS: Attagene CIS-FACTORIAL HepG2 Assay for M19 Transcription Factor (Internal Marker) (AID 2282939); conditions: HepG2 Attagene CIS-FACTORIAL M19 internal marker reporter; actives raise or lower the signal
In short: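 Signals come from fluorescence of labelled reporter-specific PCR fragments resolved by capillary electrophoresis, following 24 h treatment of HepG2 cells transfected with cis-promoter reporter units; activity was fitted in both directions relative to DMSO.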

[5] = ATG_ERE_CIS: Attagene CIS-FACTORIAL HepG2 Assay for Estrogen Response Element (ERE) (AID 2282940); conditions: HepG2 ERE cis-reporter, Attagene RNA transcript; actives raise or lower the signal
In short: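 Fluorescence of capillary-separated, FAM-labelled reporter cDNA fragments indicates reporter mRNA levels in HepG2 cells exposed to chemicals for 24 h. Transient transfection with cis-regulated units; data fitted in both directions against DMSO.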

[6] = target: Hepatocyte nuclear factor 3-beta (Homo sapiens) (UniProt Q9Y261); assay: ATG_FoxA2_CIS: Attagene CIS-FACTORIAL HepG2 Assay for human Forkhead box A2 (FOXA2) (AID 2282942); conditions: HepG2 cis-reporter transcription factor activity, 24 h; actives raise or lower the signal
In short: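 Measured: reporter mRNA induction or loss in HepG2 transiently carrying multiple cis-regulated reporter units, 24 h after dosing. Quantified by RT-PCR plus capillary electrophoresis, normalised to DMSO.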

[7] = ATG_FoxO_CIS: Attagene CIS-FACTORIAL HepG2 Assay for human Forkhead box O (FoxO) (AID 2282943); conditions: HepG2 Attagene cis-reporter, FoxO element, mRNA; actives raise or lower the signal
In short: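 Read-out: fluorescence of 6-FAM-labelled reporter cDNA fragments resolved by capillary electrophoresis. Transiently transfected HepG2 cells were dosed for 24 h; activity fitted in both directions relative to DMSO controls.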

[8] = ATG_GATA_CIS: Attagene CIS-FACTORIAL HepG2 Assay for human GATA Binding Protein (AID 2282944); conditions: HepG2 GATA cis-element reporter, Attagene multiplex mRNA; actives raise or lower the signal
In short: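 After transfecting HepG2 cells with multiple cis-regulated reporter units, chemicals are dosed for 24 h; isolated RNA undergoes RT-PCR and fluorescent labeling before capillary electrophoresis, with activity expressed against DMSO.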

[9] = ATG_GLI_CIS: Attagene CIS-FACTORIAL HepG2 Assay for human Zinc Finger Protein GLI1 (AID 2282945); conditions: HepG2, Attagene cis-factorial reporter mRNA, GLI element; actives raise or lower the signal
In short: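 Transiently transfected HepG2 cells report endogenous transcription factor activity via cis-element-driven reporter units. After 24 h compound exposure, reporter mRNA was measured by RT-PCR with capillary electrophoresis; bidirectional fitting against DMSO baseline.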

[10] = target: Bile acid receptor (Homo sapiens) (UniProt Q96RI1); assay: ATG_IR1_CIS: Attagene CIS-FACTORIAL HepG2 Assay for human Nuclear Receptor Subfamily 1 Group H Member 4 (NR1H4), IR1 submotif (AID 2282946); conditions: IR1 reporter transcription, actives raise or lower the signal
In short: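 HepG2 cells transiently transfected with multiple cis-promoter-driven reporter units to measure endogenous transcription factor activity; 24 h exposure. Reporter mRNA read by RT-PCR, FAM labelling, HpaI digestion and capillary electrophoresis. Bidirectional fit versus DMSO.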

[11] = ATG_GRE_CIS: Attagene CIS-FACTORIAL HepG2 Assay for human Glucocorticoid Response Elements (GRE) (AID 2282947); conditions: HepG2 GRE cis-reporter, Attagene multiplex mRNA; actives raise or lower the signal
In short: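 Endogenous transcription factor activity is read through cis-element reporter constructs transiently transfected into HepG2 cells. After 24 h treatment, labelled RT-PCR products are resolved by capillary electrophoresis; DMSO sets baseline for bidirectional curve fitting.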

[12] = ATG_ISRE_CIS: Attagene CIS-FACTORIAL HepG2 Assay for human Interferon Regulatory Factor 1 (IRF1) binding to an Interferon-Stimulated Response Element (ISRE) (AID 2282948); conditions: HepG2 ISRE cis-reporter (Attagene), mRNA transcription readout; actives raise or lower the signal
In short: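 Transfected HepG2 (multiple reporter transcription units, cis elements) dosed 24 h. RNA → oligo(dT) RT → PCR → 6-FAM primer extension → HpaI → CE. DMSO = negative control/baseline.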

[13] = ATG_M_32_CIS: Attagene CIS-FACTORIAL HepG2 Assay for M32 Transcription Factor (Internal Marker) (AID 2282949); conditions: HepG2 Attagene cis-factorial M32 reporter, mRNA; actives raise or lower the signal;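 also: background control marker of the multiplexed CIS panel rather than a real target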
In short: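 Internal background marker read-out: RT-PCR/capillary electrophoresis fluorescence of reporter transcripts from transiently transfected HepG2 cells after 24 h chemical exposure. Activity fitted bidirectionally relative to DMSO negative control.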

[14] = ATG_M_06_CIS: Attagene CIS-FACTORIAL HepG2 Assay for M06 Transcription Factor (Internal Marker) (AID 2282950); conditions: HepG2 Attagene CIS-FACTORIAL M06 internal marker reporter; actives raise or lower the signal
In short: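 HepG2 liver cells, 24 h exposure. Reporter transcripts from transfected cis-element constructs quantified by RT-PCR/capillary electrophoresis fluorescence. Bidirectional curve fit against DMSO.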

[15] = target: Hypoxia-inducible factor 1-alpha (Homo sapiens) (UniProt Q16665); assay: ATG_HIF1a_CIS: Attagene CIS-FACTORIAL HepG2 Assay for human Hypoxia Inducible Factor 1 (HIF1A) (AID 2282951); conditions: HepG2 Attagene cis-factorial HIF1a reporter transcription; actives raise or lower the signal
In short: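 Dosed 24 h, transfected HepG2 cells yielded total RNA whose reporter transcripts were RT-PCR-amplified and sized by capillary electrophoresis using fluorescent labelling; DMSO defined baseline, with gain and loss of signal both fitted.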

[16] = target: Hepatocyte nuclear factor 6 (Homo sapiens) (UniProt Q9UBC0); assay: ATG_HNF6_CIS: Attagene CIS-FACTORIAL HepG2 Assay for human Hepatocyte Nuclear Factor 6 (HNF6) (AID 2282952); conditions: HepG2 Attagene cis-factorial HNF6 reporter transcription; actives raise or lower the signal
In short: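 Multiplexed mRNA reporter assay in transfected HepG2; 24 h dosing; RT-PCR plus capillary electrophoresis fluorescence; DMSO-referenced bidirectional curve fitting.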

[17] = ATG_MRE_CIS: Attagene CIS-FACTORIAL HepG2 Assay for human Metal Responsive Element (MRE) (AID 2282954); conditions: HepG2 MRE cis-reporter transcription, Attagene multiplex; actives raise or lower the signal
In short: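 Fluorescent reporter fragments separated by capillary electrophoresis give mRNA induction for the MRE unit after 24 h treatment of transfected HepG2 cells. Endogenous transcription-factor activity is read; DMSO serves as negative control and baseline.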

[18] = ATG_PBREM_CIS: Attagene CIS-FACTORIAL HepG2 Assay for human Phenobarbital-responsive Enhancer Module (PBREM) (AID 2282955); conditions: HepG2 PBREM cis-reporter, Attagene multiplexed transcription; actives raise or lower the signal
In short: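 Transfected liver-derived HepG2 cells exposed 24 h; PBREM reporter transcript quantified via RT-PCR and capillary electrophoresis, with activity in either direction referenced to DMSO.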

[19] = ATG_Ets_CIS: Attagene CIS-FACTORIAL HepG2 Assay for human Erythroblast Transformation Specific (ETS) (AID 2282941); conditions: HepG2 ETS cis-reporter transcription, actives raise or lower the signal
In short: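 Steps: transfect HepG2 with multiple reporter units; treat compound 24 h; isolate RNA, DNase-treat, reverse-transcribe; PCR-amplify, label with 6-FAM, digest with HpaI; separate by capillary electrophoresis. Activity fitted both directions versus DMSO.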

[20] = target: Heat shock factor protein 1 (Homo sapiens) (UniProt Q00613); assay: ATG_HSE_CIS: Attagene CIS-FACTORIAL HepG2 Assay for human Heat Shock Transcription Factor 1 (HSE) (AID 2282953); conditions: HepG2 HSE cis-reporter, Attagene RNA transcription; actives raise or lower the signal
In short: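 Endogenous transcription factor activity captured via cis-promoter reporter units transfected into HepG2; treatment lasted 24 h. Fluorescence intensity of reporter fragments analysed with bidirectional curve fitting, DMSO baseline.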

Measured: AC50

Sequence of Heat shock factor protein 1 (Homo sapiens) (Q00613 whole entry, looked up, the tested form may be a part): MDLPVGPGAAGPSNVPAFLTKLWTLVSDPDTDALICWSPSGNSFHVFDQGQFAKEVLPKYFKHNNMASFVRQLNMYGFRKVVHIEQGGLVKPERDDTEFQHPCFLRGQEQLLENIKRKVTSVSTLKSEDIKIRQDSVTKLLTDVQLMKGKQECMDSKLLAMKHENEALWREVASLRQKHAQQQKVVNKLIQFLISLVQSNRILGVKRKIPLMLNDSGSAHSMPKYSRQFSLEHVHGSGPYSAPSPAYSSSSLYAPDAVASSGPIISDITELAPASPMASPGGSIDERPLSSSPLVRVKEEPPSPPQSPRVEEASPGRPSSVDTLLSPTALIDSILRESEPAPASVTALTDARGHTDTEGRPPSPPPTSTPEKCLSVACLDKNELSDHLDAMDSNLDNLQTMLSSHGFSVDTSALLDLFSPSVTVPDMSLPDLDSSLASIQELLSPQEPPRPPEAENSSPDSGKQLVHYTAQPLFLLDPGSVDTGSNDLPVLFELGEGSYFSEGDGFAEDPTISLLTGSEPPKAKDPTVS
Sequence of Hypoxia-inducible factor 1-alpha (Homo sapiens) (Q16665 whole entry, looked up): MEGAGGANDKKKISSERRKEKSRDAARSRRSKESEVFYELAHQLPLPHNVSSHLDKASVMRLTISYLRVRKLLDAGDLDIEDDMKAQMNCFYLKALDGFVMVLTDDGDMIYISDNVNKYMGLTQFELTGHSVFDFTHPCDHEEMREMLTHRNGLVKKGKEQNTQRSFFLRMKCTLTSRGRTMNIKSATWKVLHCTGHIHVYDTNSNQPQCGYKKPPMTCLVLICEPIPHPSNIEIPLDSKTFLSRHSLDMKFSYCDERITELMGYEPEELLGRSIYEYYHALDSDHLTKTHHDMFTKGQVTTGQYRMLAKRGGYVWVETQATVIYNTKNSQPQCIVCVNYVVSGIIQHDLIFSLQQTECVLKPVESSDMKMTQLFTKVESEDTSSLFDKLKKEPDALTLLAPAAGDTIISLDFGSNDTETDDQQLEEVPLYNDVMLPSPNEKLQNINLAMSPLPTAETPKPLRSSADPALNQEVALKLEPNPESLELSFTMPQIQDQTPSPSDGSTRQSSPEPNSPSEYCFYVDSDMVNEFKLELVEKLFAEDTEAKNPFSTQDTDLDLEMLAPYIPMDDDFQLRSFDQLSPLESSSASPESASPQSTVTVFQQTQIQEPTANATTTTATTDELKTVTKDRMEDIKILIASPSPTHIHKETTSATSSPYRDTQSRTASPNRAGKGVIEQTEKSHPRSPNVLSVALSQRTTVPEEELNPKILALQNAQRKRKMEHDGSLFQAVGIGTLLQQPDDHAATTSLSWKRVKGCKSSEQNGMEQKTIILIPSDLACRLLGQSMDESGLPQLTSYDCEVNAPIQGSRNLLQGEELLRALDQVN
Sequence of Hepatocyte nuclear factor 6 (Homo sapiens) (Q9UBC0 whole entry, looked up): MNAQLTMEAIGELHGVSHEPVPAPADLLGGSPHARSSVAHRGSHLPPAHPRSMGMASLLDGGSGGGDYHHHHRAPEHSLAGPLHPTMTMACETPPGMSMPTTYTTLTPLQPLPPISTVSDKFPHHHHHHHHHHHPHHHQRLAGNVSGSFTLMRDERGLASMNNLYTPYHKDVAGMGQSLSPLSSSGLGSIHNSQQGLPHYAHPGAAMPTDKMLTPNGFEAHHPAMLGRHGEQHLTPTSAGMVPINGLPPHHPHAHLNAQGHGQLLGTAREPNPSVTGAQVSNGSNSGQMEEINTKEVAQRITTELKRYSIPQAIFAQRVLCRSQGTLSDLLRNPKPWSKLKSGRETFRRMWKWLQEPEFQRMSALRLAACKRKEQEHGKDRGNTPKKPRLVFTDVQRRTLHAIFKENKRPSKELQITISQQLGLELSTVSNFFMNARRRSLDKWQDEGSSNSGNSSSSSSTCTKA
Sequence of Bile acid receptor (Homo sapiens) (Q96RI1 whole entry, looked up): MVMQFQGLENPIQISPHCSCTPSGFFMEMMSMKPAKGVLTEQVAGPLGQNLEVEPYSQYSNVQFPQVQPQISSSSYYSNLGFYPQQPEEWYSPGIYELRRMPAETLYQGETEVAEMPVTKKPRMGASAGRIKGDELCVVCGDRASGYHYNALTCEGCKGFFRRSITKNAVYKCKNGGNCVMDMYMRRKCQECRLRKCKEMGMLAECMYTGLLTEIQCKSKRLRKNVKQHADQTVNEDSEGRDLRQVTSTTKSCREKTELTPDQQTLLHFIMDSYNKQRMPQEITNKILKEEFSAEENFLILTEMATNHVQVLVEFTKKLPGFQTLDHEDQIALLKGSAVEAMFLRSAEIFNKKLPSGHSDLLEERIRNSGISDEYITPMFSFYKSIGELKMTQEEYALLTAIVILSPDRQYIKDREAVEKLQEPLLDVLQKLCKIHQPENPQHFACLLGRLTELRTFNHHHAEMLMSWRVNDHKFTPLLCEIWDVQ
Sequence of Hepatocyte nuclear factor 3-beta (Homo sapiens) (Q9Y261 whole entry, looked up): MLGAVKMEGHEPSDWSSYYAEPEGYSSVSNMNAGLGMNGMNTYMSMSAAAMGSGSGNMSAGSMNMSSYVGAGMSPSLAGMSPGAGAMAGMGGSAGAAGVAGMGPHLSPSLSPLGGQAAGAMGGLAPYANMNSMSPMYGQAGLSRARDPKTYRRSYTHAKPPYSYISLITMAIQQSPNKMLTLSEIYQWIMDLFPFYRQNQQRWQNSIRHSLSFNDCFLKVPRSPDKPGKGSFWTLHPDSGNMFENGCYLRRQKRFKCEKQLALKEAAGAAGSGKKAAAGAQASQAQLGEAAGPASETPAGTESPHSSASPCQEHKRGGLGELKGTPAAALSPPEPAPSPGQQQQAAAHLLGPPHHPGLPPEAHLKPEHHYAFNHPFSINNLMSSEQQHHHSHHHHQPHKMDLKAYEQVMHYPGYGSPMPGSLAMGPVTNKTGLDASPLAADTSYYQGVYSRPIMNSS

O=S(=O)(O)c1ccccc1C=Cc1ccc(-c2ccc(C=Cc3ccccc3S(=O)(=O)O)cc2)cc1
active: [1] 40.6 µM
not listed: [19] | [20]
inactive: all other assays above

CC(C)COC(=O)C=Cc1ccccc1
not listed: [6] | [11]
inactive: all other assays above

CN(C)CCCN(C)C
not listed: [6] | [10] | [12] | [20]
inactive: all other assays above

O=CN1CCCCC1
not listed: [10] | [11] | [12]
inactive: all other assays above

Cc1c(C)c([N+](=O)[O-])c(C(C)(C)C)c([N+](=O)[O-])c1C
not listed: [10] | [11] | [14]
inactive: all other assays above

[Cl][In]([Cl])[Cl]
active: [5] 163 µM
not listed: [6] | [10] | [20]
inactive: all other assays above

CCCCCCCCc1ccc(Nc2ccc(CCCCCCCC)cc2)cc1
not listed: [6]
inactive: all other assays above

— PubChem BioAssay (EPA / NIEHS)
